Compound activity from PubChem.
Rows were chosen to be rich in hits. Some 3.9% of all compounds tested hit in one or more screens of this group.
ATXN viability – viability counter-screen for ATXN expression inhibitors. S2 cells (HEK-293 line with an ATXN2-luciferase reporter) viability, CellTiter-Fluor protease fluorescence, 24 h. Potency, µM (doses to about 56.7 µM), usual class: cytotoxic. 400,000 compounds, 0.49% hits. AID 651635; also: nearly all actives have a fitted effect of over 40% in size
TGFb SMAD3 inh – TGF-b pathway inhibition; AID 588855; 410,000 compounds, 1.2% hits; HepG2 CAGA-GFP TGF-b/SMAD3 reporter, GFP fluorescence, 18 h; TGF-beta stimulated, 500 pg/mL final; Potency, µM (titrated, usually from 46.1 µM), for the others: top-dose activity, negative = inhibition, hits mostly inhibitors; also: % is scaled to controls: 0 for no effect and ±100 for the full control effect; nearly all actives have a fitted effect of over 65% in size
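First, reporter cells (HEPG2 CAGA-GFP) rested 2 h at 37 degrees C. Next, compounds were pinned in and TGF-beta added to 500 pg/mL final. After 18 h, GFP was imaged per cell and summed per well.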
HT1080-NT tox – kills 2HG-producing HT-1080-NT fibrosarcoma cells; Potency, µM (highest dose often 46.1 µM), without a hit: at the highest dose activity, negative = less viability, hits mostly cytotoxic; AID 686970; 360,000 compounds, 1.6% hits; HT-1080-NT fibrosarcoma viability, CellTiter-Glo ATP luminescence, 48 h;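 also: NT is the 2HG producing partner of a matched IDH1 knockdown line; 0% = DMSO-treated cells and -100% = media-only wells without cells; nearly all actives have a fitted effect of over 55% in size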
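Luminescent CellTiter-Glo readout after 48 hours of compound exposure at 37 degrees C defined viability of HT-1080-NT cells. Activity was normalized to DMSO wells and cell-free media wells; concentration-response curves were fitted and assigned curve classes.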
ATXN2 expr inh – ATXN2 expression inhibition | Potency, µM (series often up to 57 µM), inactives show at the highest dose activity change, negative = inhibition, actives largely listed as inhibitors | 360,000 compounds, 0.72% hits | AID 1745845 | HEK-293 ATXN2-luciferase reporter, luminescence, 24 h; also: % is scaled to controls: 0 for no effect and ±100 for the full control effect; nearly all actives have a fitted effect of over 55% in size
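ATXN2-luciferase reporter cells (luciferase flanked by upstream and downstream ATXN2 gene portions) were treated 24 h at 37 °C with compounds at up to 57 uM. SteadyGlo luminescence gave expression; GF-AFC fluorescence gave viability.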
HepG2 tox – HepG2 cytotoxicity, counter-screen for TGF-b inhibitors. Potency, µM (series often up to 46.1 µM), inactives show top-dose activity change, negative = cytotoxicity, hits mostly cytotoxic. 410,000 compounds, 0.76% hits. AID 588856. HepG2 CAGA-GFP viability, ATP luminescence, 18 h
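CellTiter-Glo luminescence gave cytotoxicity after 18 hours at 37 degrees C. The cells were HepG2 CAGA-GFP in 1% FBS DMEM, stimulated with 500 pg/mL TGF-beta after compound addition. %Activity was normalised to no-cell wells (complete cell-killing) and DMSO (no toxicity), and curves were fitted and classified.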
HT1080 IDH1KD tx – kills HT-1080 cells with IDH1 knockdown | Potency, µM (highest dose often 46.1 µM), for inactives: at the top dose activity, negative = toxicity, usual class: cytotoxic | 360,000 compounds, 2% hits | AID 686971 | HT-1080 IDH1 knockdown viability, ATP luminescence, 48 h;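 also: 0% = DMSO wells and -100% = cell-free medium wells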
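CellTiter-Glo luminescence after 48 h compound exposure at 37 degrees C of IDH1-knockdown HT-1080 cells in 5% FBS RPMI. %Activity scaled between DMSO wells and cell-free media wells, with curves fitted and assigned curve classes.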
Starred values were filed as active, the others as inactive; i = inactive; u = inconclusive; x = no result shown; ! = a repeat was not active. Calls follow the shape of the dose curve; as a rule, active = well fitted curve in the direction sought with a large enough effect; inconclusive = small, poorly fitted or top-dose-only effect, or another doubt; inactive = no such curve, though single readings can be large; an effect the other way counts as inactive or inconclusive. Potency is read from the fitted curve at half-maximal effect.

SMILES	ATXN viability	TGFb SMAD3 inh	HT1080-NT tox	ATXN2 expr inh	HepG2 tox	HT1080 IDH1KD tx
CCN(CC(=O)Nc1ccccc1SC)Cc1nc2ccccc2c(=O)[nH]1	i	-26%	0%	-19%	-21%	-7%
Oc1c(C(Nc2ccccn2)c2ccccn2)ccc2cccnc12 (configuration not stated)	u	-19%	u	5µM*	-16%	8.2µM*
Cc1cccc(CNC(=O)c2cnn(-c3ncc(C)c(-c4cccs4)n3)c2C2CC2)n1	i	x	x	x	x	x
CN(C)S(=O)(=O)c1ccc2c(c1)C(=Cc1cc3c([nH]1)CCCC3)C(=O)N2	x	x	x	27%	x	x
COC(=O)[C@@H]1C[C@@H](NC(=O)c2cnsn2)CN1Cc1ccc(Cl)cc1	i	x	x	x	x	x
CCC1CCCCN1S(=O)(=O)c1ccc(C(=O)Nc2nnc(-c3cccs3)o2)cc1 (configuration not stated)	i	u	8.9µM*	u	-32%	14µM*
CCOC(=O)N1CCC(c2cc(=O)n3[nH]c(C)c(-c4ccc(F)cc4)c3n2)CC1	i	-25%	-21%	32µM*	-38%	u
O=Cc1sc(Nc2ccccc2)nc1Cl	i	u	-20%	-11%	-9%	-13%
C=C(C)C1CCC2(C(=O)O)CCC3(C)C(CCC4C5(C)C(C=O)C(O)C(C)(C)C5CCC43C)C12 (configuration not stated)	u	13µM*	-27%	u	-27%	-28%
O=[N+]([O-])c1ccc(O)c(C(C#Cc2ccccc2)N2CCOCC2)c1 (configuration not stated)	i	13µM*	u	23%	-4%	u
COc1ccc(S[C@@H](CCN2CC[C@H](NC(=O)OCc3ccccc3)CCC2=O)c2ccccc2)cc1	u	13µM*	u	-32%	-39%	u
O=C1C(=O)c2c(C(=O)c3ccccc3)coc2-c2ccccc21	x	8.9µM*	0%	u	13µM*	u
O=C(NCc1ccccc1)C1Cc2c(-c3cccc(F)c3)ccnc2O1 (configuration not stated)	i	u	u	2%	-12%	1.2µM*
COc1cc(-c2noc(C)c2C#Cc2ccsc2)cc(OC)c1OC	i	11µM*	u	0%	-20%	0.52µM*
Cc1cc(C)c2nc(NNC(=O)c3ccc(S(=O)(=O)N4CCCC(C)C4)cc3)sc2c1 (configuration not stated)	i	u	u	-35%	-41%	u
CCOc1ccc(C2CC(=O)c3c([nH]c(C(=O)OC)c3C)C2)cc1OC (configuration not stated)	i	-37%	u	-25%	-7%	u
Cc1ccc(-n2c3nc(=O)[nH]c(=O)c-3cc3c(C)nn(-c4ccccc4)c32)cc1C	i	-2%	x	5%	-12%	x
Cc1cc(Cl)ccc1OCC(=O)N1CCCN(C(=O)COc2ccc(Cl)cc2C)CC1	i	u	-18%	-29%	-14%	-28%
O=C1c2cccc3c([N+](=O)[O-])ccc(c23)C(=O)N1Cc1cccnc1	x	u	8.2µM*	-36%	-17%	12µM*
CC(=O)c1cccc(NC(=O)CN2C(=O)CC(c3ccc(C)cc3C)=Nc3ccccc32)c1	x	4%	x	x	-10%	x
O=[N+]([O-])c1cc(Cl)c(O)c2ncccc12	u	u	-26%	20µM*	-5%	u
Cc1cnc(-n2ncc(C(=O)N(C)C3CCOC3)c2-c2cccs2)nc1-c1ccc(F)cc1 (configuration not stated)	i	x	x	x	x	x
CCSC(=O)N1c2ccc(OC)cc2C=CC1C#N (configuration not stated)	u	u	0.46µM*	5%	13%	u
CCOc1ccc(Nc2nc(Cc3nnc(SCC(=O)N(CC)CC)n3C)cs2)cc1	i	u	-4%	-9%	20µM*	-4%
Cc1ccc(NC(=O)CSc2nc3ccccc3c3nc(CCn4cncc4C)nn23)c(C)c1	u	u	8%	-13%	0%	5%
SMILES	ATXN viability	TGFb SMAD3 inh	HT1080-NT tox	ATXN2 expr inh	HepG2 tox	HT1080 IDH1KD tx
COc1ccc(C(C)(O)c2nc(-c3cccc(O)c3)cs2)cc1 (configuration not stated)	u	19%	u	-20%	-8%	8.2µM*
Cc1ccc(C(=O)CC2(O)C(=O)N(Cc3ccccc3)c3ccc(Br)cc32)cc1 (configuration not stated)	x	u	x	x	-104%	x
COc1cc(C(=O)ON=C2C=C(C)C(=O)C(C)=C2)cc(OC)c1OC	i	3%	-6%	29%	-6%	-9%
O=C(N/N=C/c1ccc(Cl)cc1Cl)c1ccc2nc[nH]c2c1	i	-26%	-3%	x	-25%	1%
CCOC(=O)c1c(C)n(-c2ccc(C)cc2)c2c(C(C(C)=O)C(=O)O)c(Br)c(O)c(O)c12 (configuration not stated)	i	u	u	-10%	-1%	-19%
Nc1nn(-c2ccccc2)c(N)c1N=Nc1ccccc1F	u	-25%	8.2µM*	51%	5%	5.8µM*
CCCc1ccc2oc(C(=O)NCCN3CCCC(O)C3)c(C)c2c1 (configuration not stated)	i	4%	u	41%	-17%	23µM*
O=C(c1cnc(N2CCOCC2)c2ccccc12)N1CCN(c2ccccc2)CC1	x	-22%	x	x	2%	x
Cc1ccc(Cn2c(Cc3ccccc3)nc3ccccc32)cc1	u	u	-18%	u	16µM*!	-12%
COc1ccc(CNc2nc3c(c(=O)n(C)c(=O)n3C)n2Cc2ccccc2Cl)cc1	i	0%	x	7%	-40%	x
CC1C(=O)C(C)C(c2cc(Br)ccc2O)NC1c1cc(Br)ccc1O (configuration not stated)	u	16µM*	13µM*	u	-97%	u
CCOc1ccc(NC2=C(OC)C(=O)c3ccccc3C2=O)cc1	u	11µM*	-12%	-4%	-83%	-16%
CCCCCN1C(C(=O)c2ccccc2)=C(OC(=O)CC)c2ccccc2S1(=O)=O	u	u	x	-20%	11µM*	x
Cc1noc(C)c1S(=O)(=O)NCCc1csc2nc(-c3ccc(Cl)cc3)nn12	x	-4%	x	x	-16%	x
CC(C)C1C(=O)N(Cc2cn(CCC3OCCO3)nn2)CCS(=O)(=O)N1Cc1ccc(-c2ccc(Cl)c(Cl)c2)cc1 (configuration not stated)	u	u	u	u	-61%	18µM*
